Our source for the Inhibition values is ChEMBL document CHEMBL4296182, “CO-ADD screening of NIH NCI Diversity Set V”.

Test [1] has as its system Staphylococcus aureus. Description: Antibacterial activity against Staphylococcus aureus MRSA ATCC 43300 (CO-ADD:GP_020); MIC in CAMBH media using NBS plates, by Resazurin F(560/590). The format is functional. Conditions: Concentration 20 uM, ASSAY_TEST Inhibition of Bacterial Growth, detection method Resazurin, Fluorescence (ex560/em590), MEDIA CAMHB, plate type 384well, CORNING #3640, time 18 hr. For orientation: Alamar Blue is a resazurin reagent that responds to reducing activity.

For test [2], the system named is Acinetobacter baumannii. Description: Antibacterial activity against Acinetobacter baumannii ATCC 19606 (CO-ADD:GN_034); MIC in CAMBH media using NBS plates, by Resazurin F(560/590). Conditions: Concentration 20 uM, ASSAY_TEST Inhibition of Bacterial Growth, detection method Resazurin, Fluorescence (ex560/em590), MEDIA CAMHB, plate type 384well, CORNING #3640, time 18 hr. It counts as functional.

For test [3], the system named is Escherichia coli. Kind of test: Antibacterial activity against Escherichia coli ATCC 25922 (CO-ADD:GN_001); MIC in CAMBH media using NBS plates, by Resazurin F(560/590). The format is functional. Conditions: Concentration 20 uM, ASSAY_TEST Inhibition of Bacterial Growth, detection method Resazurin, Fluorescence (ex560/em590), MEDIA CAMHB, plate type 384well, CORNING #3640, time 18 hr.

In test [4] the test system is Klebsiella pneumoniae. Conditions: Concentration 20 uM; ASSAY_TEST Inhibition of Bacterial Growth; detection method Absorption (OD600); MEDIA CAMHB; plate type 384well; NBS; CORNING #3640; time 18 hr.
Test [5] relates to Candida albicans. Conditions: 20 µM.
Test [6] deals with Cryptococcus neoformans. The following applies: Concentration 20 uM; ASSAY_TEST Inhibition of Fungal Growth; detection method Resazurin; Absorption (OD600-OD570); plate type 384well; NBS; CORNING #3640.

For part of these data: Entries with a potency or affinity are not part of this list.

As usually defined, the Inhibition is the relative decrease from the control value, in per cent. `Cc1c(CCO)c(=O)n2n1CCCC2`: the Inhibition in test [1] is -14.7%; in test [2], -6.34%; in test [3], -10.48%; in test [4], 7.18%; in test [5] it was -0.03%; in test [6] it was 3.75%.

For the molecule `COC(=O)C1=C(C(=O)OC)[C@@H]2CCC[C@H]1[C@H]1[C@@H]2N=NN1c1ccccc1`, the Inhibition was 22.18% in test [1]; -12.99% in test [2]; 6.51% in test [3]; 9.18% in test [4]; 2.48% in test [5]; 8.73% in test [6].

As to `c1cncc(-c2nc3ccccc3s2)c1`, the Inhibition in test [1] was -7.01%; in test [2] it was 4.56%; in test [3] it was -11.97%; in test [4], 2.37%; in test [5], 4.69%; in test [6], 25.76%.

As for `CCOC(=O)Cc1cc(O)c2cc(C)ccc2n1`, the Inhibition in test [1] was 11.68%; in test [2], -4.86%; in test [3], 11.33%; in test [4], 2.93%; in test [5], -1.04%; in test [6] it was -11.29%.

Turning to `CN(C(=O)c1ccncc1)c1ccccc1`, the Inhibition in test [1] was determined as 38.14%; in test [2], 13.73%; in test [3] it was 16.42%; in test [4], 7.45%; in test [5], 4.18%; in test [6] it was 6.4%.

Consider `CCCN=C(S)Nc1ccccc1`, for which the Inhibition was -20.14% in test [1]; -0.42% in test [2]; -3.75% in test [3]; 7.36% in test [4]; 4.15% in test [5]; 1.71% in test [6].

In the case of `Brc1ccc(-c2csc(Nc3nc(-c4ccc(Br)cc4)cs3)n2)cc1`, the Inhibition is 27.27% in test [1]; -8.44% in test [2]; 9.62% in test [3]; 1.43% in test [4]; 3.84% in test [5]; 3.42% in test [6].

`Oc1nccc(SCc2ccc(Cl)cc2Cl)n1`: the Inhibition in test [1] was 9.05%; in test [2] it was 6.51%; in test [3], 5.78%; in test [4] it was 11.54%; in test [5], 6.12%; in test [6], -13.08%.

For the molecule `CCCOc1ccc(-c2nc(-c3ccc(N)cc3)cs2)cc1`, the Inhibition in test [1] is 6.42%; in test [2], 13.93%; in test [3] it was 2.89%; in test [4] it was 4.45%; in test [5] it was 5.55%; in test [6], -3.2%.

Regarding `C=C(C)C(=O)Nc1ccc(NC(C)C)cc1`, the Inhibition in test [1] is 12%; in test [2] it was 5.36%; in test [3], 6.32%; in test [4], 8.48%; in test [5] it was 4.24%; in test [6], -6.96%.

Turning to `Cn1c(=O)c2nc(CCCc3ccc([N+](=O)[O-])cc3)[nH]c2n(C)c1=O`, the Inhibition is 7.08% in test [1]; -13.97% in test [2]; 3.35% in test [3]; 12.88% in test [4]; 0.38% in test [5]; -9.63% in test [6].

For `COC(=O)c1cncc(C)c1`, the Inhibition was 18.5% in test [1]; -13.2% in test [2]; 14.23% in test [3]; 15.45% in test [4]; 0.39% in test [5]; -1.27% in test [6].

`CCCc1cc(=O)oc2c3c(c4c(c12)OC(C)(C)C=C4)OC(C)[C@H](C)[C@@H]3O` (some centres undefined): the Inhibition in test [1] is 12.64%; in test [2], -5.36%; in test [3], 11.63%; in test [4] it was 20.98%; in test [5] it was 7.97%; in test [6], -3.22%.

As to `O=C(O)/C=C/C(=O)Nc1cccc2cccnc12`, the Inhibition is 36.64% in test [1]; -0.12% in test [2]; 28.31% in test [3]; 7.62% in test [4]; 8.39% in test [5]; 9.5% in test [6].

On to `Nc1nc(N)c(/C=N/c2ccc(Br)cc2)c(Nc2ccc(Br)cc2)n1`, for which the Inhibition in test [1] is -2.53%; in test [2] it was -11.54%; in test [3], 5.75%; in test [4], -1.66%; in test [5], -1.08%; in test [6], 1.82%.

For `CCOC(=O)c1cnc(SCC)nc1O`, the Inhibition in test [1] was 11.19%; in test [2], -12.25%; in test [3], 0.66%; in test [4], 10.25%; in test [5] it was 0.68%; in test [6] it was -8.17%.

`O=C(CC1(O)CCCCC1)OC1CCCC1`: the Inhibition was -23.97% in test [1]; 3.29% in test [2]; -15.82% in test [3]; -7.74% in test [4]; 2.66% in test [5]; 30.45% in test [6].

On to `O=C(/C=C/C(=O)N1CCc2ccccc2C1)N1CCc2ccccc2C1`, for which the Inhibition in test [1] was 0.65%; in test [2], -9.4%; in test [3] it was -3.52%; in test [4], 3.56%; in test [5], 7.97%; in test [6], -10.59%.

Regarding `Cc1nc2ccc(N)nc2nc1C`, the Inhibition in test [1] is 15.94%; in test [2] it was -14.31%; in test [3] it was 16.52%; in test [4], 12.13%; in test [5], -1.28%; in test [6] it was -2.36%.

Turning to `COc1ccc(C(=O)O)nc1C`, the Inhibition in test [1] is -3.26%; in test [2], -9.48%; in test [3], 11.67%; in test [4], 7.05%; in test [5], -1.1%; in test [6], -14%.

Take `NC(=O)CCC(C(=O)O)N1C(=O)C2C3CCC(C3)C2C1=O` (centres undefined): the Inhibition in test [1] was -3.52%; in test [2], -4.02%; in test [3] it was -8.27%; in test [4], 4.97%; in test [5], 2.39%; in test [6], -5.24%.

Regarding `c1ccc(-c2nc3ccccc3s2)nc1`, the Inhibition was 11.77% in test [1]; -14.54% in test [2]; 6.85% in test [3]; 18.93% in test [4]; 0.91% in test [5]; -15.52% in test [6].

For `O=C(NC(=S)Nc1ccccn1)c1ccccc1`, the Inhibition in test [1] is -7.14%; in test [2], -16.09%; in test [3] it was 5.5%; in test [4] it was 8.04%; in test [5], 10.1%; in test [6] it was -15.94%.

On to `Cc1ccc(Cl)cc1NC(=O)N(C)CCO`, for which the Inhibition in test [1] is -6.32%; in test [2] it was 12.85%; in test [3] it was -9.79%; in test [4], 13.54%; in test [5], 6.98%; in test [6] it was -5.5%.
